According to paper PMC6792352, “Limited Chemical Structural Diversity Found to Modulate Thyroid Hormone Receptor in the Tox21 Chemical Library” (Environmental Health Perspectives, 2019):
Counter-ions that a name gives are not always drawn.

tested on: thyroid hormone receptor (endogenous TRα and TRβ); parameters: species or system GH3-TRE-Luc (rat pituitary); GH3-TRE-Luc luciferase reporter, antagonist mode against 1 nM T3, loss of signal, qHTS; details: read-out: Average AC50 (uM) GH3-TRE-Antag, antagonist mode, 1 nM T3, no GH3 cytotoxicity hit

| SMILES | AC50 |
| --- | --- |
| COCC(C)N(C(=O)CCl)c1c(C)csc1C (stereo not shown) [Dimethenamid] | > 50 µM |
| COc1ccc(C(=O)c2ccccc2O)c(O)c1 [2,2'-Dihydroxy-4-methoxybenzophenone] | > 20 µM |
| CC(C)NCC(O)COc1ccc(CCOCC2CC2)cc1 (stereo not shown) [Betaxolol] | 39.4 µM |
| CCC(COC(=O)c1cc(OC)c(OC)c(OC)c1)(c1ccccc1)N(C)C (stereo not shown) [Trimebutine maleate] | 16.3 µM |
| CC(C)[C@H](C(=O)O[C@H](C#N)c1cccc(Oc2ccccc2)c1)c1ccc(Cl)cc1 [Esfenvalerate] | 48 µM |
| Cc1ccc(Nc2nccc(N(C)c3ccc4c(C)n(C)nc4c3)n2)cc1S(N)(=O)=O [Pazopanib] | 14 µM |
| CCc1ccc(CCOc2ccc(CC3SC(=O)NC3=O)cc2)nc1 (stereo not shown) [Pioglitazone hydrochloride] | > 50 µM |
| Cc1ccc(C(=O)C(C)CN2CCCCC2)cc1 (stereo not shown) [Tolperisone hydrochloride] | > 50 µM |
| CC(=O)C(Cl)C(=O)N(C)C (stereo not shown) [2-Chloro-N,N-dimethyl-3-oxobutanamide] | 90.4 µM |
| CC/C=C\CC/C=C/C(OCC)OCC [(2E,6Z)-1,1-diethoxynona-2,6-diene] | 61.1 µM |
| Clc1ccc(CCC(Cn2ccnc2)Sc2c(Cl)cccc2Cl)cc1 (stereo not shown) [Butoconazole nitrate] | 17.9 µM |
| C[C@]12CC[C@H](O)CC1=CC[C@@H]1[C@@H]2CC[C@]2(C)C(=O)CC[C@@H]12 [Dehydroepiandrosterone] | > 50 µM |
| N#Cc1cc(Br)c(O)c(Br)c1 [Bromoxynil] | 69.3 µM |
| COC1=CC(=O)O[C@@H](/C=C/c2ccc3c(c2)OCO3)C1 [Methysticin] | 0.0476 µM |
| Cc1c(Nc2ncccc2C(=O)O)cccc1C(F)(F)F [Flunixin meglumine] | 2.85 µM |
| Cc1ccc2nc(-c3ccc(N)cc3)sc2c1S(=O)(=O)O | 45.2 µM |
| CCCCC[Si](OCC)(OCC)OCC [Triethoxypentylsilane] | 45.9 µM |
| C#Cc1cccc(Nc2ncnc3cc(OCCOC)c(OCCOC)cc23)c1 [Erlotinib] | 21.9 µM |
| C=CC(=O)OCCC#N [2-Cyanoethyl prop-2-enoate] | 62.7 µM |

| SMILES | AC50 |
| --- | --- |
| CCc1cccc(C)c1N(C(=O)CCl)C(C)COC (stereo not shown) [Metolachlor] | 77 µM |
| C=CC(=O)OCCOc1ccccc1 [2-Phenoxyethyl acrylate] | 47.8 µM |
| COc1ccc(C(CN(C)C)C2(O)CCCCC2)cc1 (stereo not shown) [Venlafaxine hydrochloride] | 71 µM |
| Cc1cccc(Nc2ccccc2C(=O)O)c1C [Mefenamic acid] | 27.4 µM |
| O=S(=O)(NS(=O)(=O)C(F)(F)F)C(F)(F)F [1-Hexyl-3-methylimidazolium bis(trifluoromethylsulfonyl)imide] | 66.1 µM |
| Oc1cc(Cl)cc(Cl)c1Cl [2,3,5-Trichlorophenol] | 57 µM |
| CC1=CC[C@H](C(C)C)C=C1 [(R)-alpha-Phellandrene] | 54.5 µM |
| C[C@]12CCC(=O)C=C1C=C[C@@H]1[C@@H]2CC[C@@]2(C)[C@H]1CC[C@@]21CCC(=O)O1 [Canrenone] | 34.1 µM |
| CCN(CC)CCNC(C(=O)OCCC(C)C)c1ccccc1 (stereo not shown) [Camylofin] | > 50 µM |
| C[C@@H]1C[C@H]2[C@@H]3CCC4=CC(=O)C=C[C@]4(C)[C@@]3(Cl)[C@@H](O)C[C@]2(C)[C@@]1(OC(=O)c1ccco1)C(=O)CCl [Mometasone furoate] | 16.9 µM |
| S=P(N1CC1)(N1CC1)N1CC1 [Thiotepa] | 37.9 µM |
| C1COC(NC(C2CC2)C2CC2)=N1 [Rilmenidine] | 29.6 µM |
| Cc1cc(OI)c(C(C)C)cc1-c1cc(C(C)C)c(OI)cc1C [Thymol iodide] | 37.3 µM |
| C/C=C\C/C=C/CCCCCCCCOC(C)=O [(9E,12Z)-9,12-Tetradecadien-1-ol acetate] | 68.2 µM |
| O=c1oc2ccccc2c(O)c1Cc1c(O)c2ccccc2oc1=O [Dicumarol] | 12.7 µM |
| C[C@@H]1C[C@H]2[C@@H]3C[C@H](F)C4=CC(=O)C(Cl)=C[C@]4(C)[C@@]3(F)[C@@H](O)C[C@]2(C)[C@@]1(O)C(=O)CO [Halometasone hydrate] | 33.2 µM |
| c1cnc2cc3c(cc2n1)[C@@H]1CNC[C@H]3C1 [Varenicline dihydrochloride] | 63.5 µM |
| CN(C)c1ccc(O)c2c1C[C@H]1C[C@H]3[C@H](N(C)C)C(O)=C(C(N)=O)C(=O)[C@@]3(O)C(O)=C1C2=O [Minocycline hydrochloride] | 44.9 µM |
